Drawing on PubChem BioAssay (NCI), this text covers growth inhibition for ten compounds.

Assay [1] can be described thus: NCI Yeast Anticancer Drug Screen. Data for the rad50 strain (AID 155).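 Also: 0% = growth of vehicle-only cultures of the same strain.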 As to conditions: S. cerevisiae rad50 strain growth inhibition, active compounds read high. A digest of the protocol:
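Cells are treated with compound, grown, and their growth is then scored against vehicle-only cultures of the same repair-deficient yeast strain.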

Assay [2] is described as follows: NCI Yeast Anticancer Drug Screen. Data for the mec2-1 strain (AID 157). As to conditions: S. cerevisiae mec2-1 strain, active compounds read high. The procedure, abridged: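 Vehicle-treated cultures served as reference for growth inhibition of compound-exposed mec2-1 yeast.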
Assay [3] in a line: NCI Yeast Anticancer Drug Screen. Data for the sgs1 mgt1 strain (AID 161).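 Also: 0% = growth of cultures given vehicle only.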 As to conditions: S. cerevisiae sgs1 mgt1 strain, active compounds read high. A digest of the protocol: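 Mutant yeast exposed to compound; growth scored against vehicle-only wells.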
Assay [4] in a line: NCI Yeast Anticancer Drug Screen. Data for the cln2 rad14 strain (AID 165).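 Also: 0% = growth equal to vehicle treated cultures.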 As to conditions: S. cerevisiae cln2 rad14 strain, active compounds read high. A digest of the protocol: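 Each compound was tested on cln2 rad14 yeast. Inhibition of growth was calculated against vehicle-exposed controls.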
The nature of assay [5]: NCI Yeast Anticancer Drug Screen. Data for the bub3 strain (AID 167). As to conditions: S. cerevisiae bub3 mutant strain, active compounds read high. A digest of the protocol: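 Part of a panel of yeast mutants defective in DNA damage repair or cell cycle regulation. Each strain is grown with compound, and inhibition is calculated relative to solvent-treated cultures.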
A short description of assay [6]: NCI Yeast Anticancer Drug Screen. Data for the mlh1 rad18 strain (AID 175). As to conditions: S. cerevisiae mlh1 rad18 strain growth inhibition, active compounds read high. The procedure, abridged: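 Vehicle-treated cultures served as the reference for growth inhibition in a yeast strain carrying DNA damage repair alterations exposed to each compound.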
Setting [7] is: at 5.0 µM (retest, dose inferred, filed as 0.5).
Setting [8] is: at 50.0 µM (retest, dose inferred, filed as 5.0).

About 79,000 compounds went through this panel and 15% of them were active in at least one assay; those are over-represented in the sample as a whole. Values without a mark were called inactive. The source made the active and inactive calls. Rule as the data show it: active = growth inhibition above about 70%; inactive = the rest.

For the compound `COc1ccc2nc3cc(Cl)ccc3c(NCCC[N+](C)(C)CCCCCCCCCC[N+](C)(C)CCCNc3c4ccc(Cl)cc4nc4ccc(OC)cc34)c2c1`, the growth inhibition in assay [1] (setting [7]) is 44%; in assay [1] (setting [8]) it was 98% (active); in assay [1] (at 50.0 µM), 96% (active); in assay [2] (setting [7]), 22%; in assay [2] (setting [8]) it was 98% (active); in assay [2] (at 50.0 µM) it was 88.3% (active). Besides, the growth inhibition in assay [3] (setting [7]) was 29%; in assay [3] (setting [8]), 98% (active); in assay [3] (at 50.0 µM) it was 95.8% (active); in assay [4] (setting [7]), 24%; in assay [4] (setting [8]), 94% (active); in assay [4] (at 50.0 µM), 55.8%. In addition, the growth inhibition is 21% in assay [5] (setting [7]); 98% (active) in assay [5] (setting [8]); 6.45% in assay [5] (at 50.0 µM); 41% in assay [6] (setting [7]); 99% (active) in assay [6] (setting [8]); 96.2% (active) in assay [6] (at 50.0 µM).

Turning to `COc1ccc(C=C(C(=O)c2ccccc2)C(=O)c2ccccc2)cc1`, the growth inhibition in assay [1] (setting [7]) is 12%; in assay [1] (setting [8]), 95% (active); in assay [1] (at 50.0 µM) it was 91.3% (active); in assay [2] (setting [7]), -7%; in assay [2] (setting [8]), 96% (active); in assay [2] (at 50.0 µM) it was 92.3% (active). Besides, the growth inhibition in assay [3] (setting [7]) is -6%; in assay [3] (setting [8]), 94% (active); in assay [3] (at 50.0 µM), 91.3% (active); in assay [4] (setting [7]) it was 14%; in assay [4] (setting [8]), 95% (active); in assay [4] (at 50.0 µM), 88.5% (active). Moreover, the growth inhibition is 16% in assay [5] (setting [7]); 98% (active) in assay [5] (setting [8]); 92% (active) in assay [5] (at 50.0 µM); -12% in assay [6] (setting [7]); 98% (active) in assay [6] (setting [8]); 90.8% (active) in assay [6] (at 50.0 µM).

Turning to `CCC1=C(C)/C(=C/c2[nH]c(C(Br)Br)c(CC)c2C)N=C1C(Br)Br`, the growth inhibition in assay [1] (setting [7]) was -1%; in assay [1] (setting [8]), 98% (active); in assay [1] (at 50.0 µM), 30.6%; in assay [2] (setting [7]) it was -6%; in assay [2] (setting [8]), 99% (active); in assay [2] (at 50.0 µM), 45.1%. The growth inhibition in assay [3] (setting [7]) is 2%; in assay [3] (setting [8]), 99% (active); in assay [3] (at 50.0 µM) it was 26%; in assay [4] (setting [7]), -6%; in assay [4] (setting [8]), 97% (active); in assay [4] (at 50.0 µM) it was 75.2% (active). The growth inhibition in assay [5] (setting [7]) is 0%; in assay [5] (setting [8]) it was 93% (active); in assay [5] (at 50.0 µM), 49.3%; in assay [6] (setting [7]) it was 0%; in assay [6] (setting [8]) it was 98% (active); in assay [6] (at 50.0 µM) it was 45.6%.

Turning to `N#CC1=C(C#N)Sc2nc3cc(Cl)ccc3nc2S1`, the growth inhibition in assay [1] (setting [7]) was 17%; in assay [1] (setting [8]), 99% (active); in assay [1] (at 50.0 µM), 68.7%; in assay [2] (setting [7]) it was 24%; in assay [2] (setting [8]) it was 99% (active); in assay [2] (at 50.0 µM), 91.1% (active). In addition, the growth inhibition in assay [3] (setting [7]) is 30%; in assay [3] (setting [8]), 98% (active); in assay [3] (at 50.0 µM) it was 77.9% (active); in assay [4] (setting [7]), 25%; in assay [4] (setting [8]), 99% (active); in assay [4] (at 50.0 µM), 20.6%. In addition, the growth inhibition in assay [5] (setting [7]) is 19%; in assay [5] (setting [8]), 98% (active); in assay [5] (at 50.0 µM) it was 41.9%; in assay [6] (setting [7]), 29%; in assay [6] (setting [8]) it was 99% (active); in assay [6] (at 50.0 µM), 94.8% (active).

On to `CC(C)(c1cc(Br)c(O)c(Br)c1)c1cc(Br)c(O)c(Br)c1`, for which the growth inhibition was 76% (active) in assay [1] (setting [7]); 97% (active) in assay [1] (setting [8]); 87.2% (active) in assay [1] (at 50.0 µM); 82% (active) in assay [2] (setting [7]); 99% (active) in assay [2] (setting [8]); 90.7% (active) in assay [2] (at 50.0 µM). The growth inhibition is 85% (active) in assay [3] (setting [7]); 98% (active) in assay [3] (setting [8]); 87.9% (active) in assay [3] (at 50.0 µM); 81% (active) in assay [4] (setting [7]); 99% (active) in assay [4] (setting [8]); 89.5% (active) in assay [4] (at 50.0 µM). The growth inhibition in assay [5] (setting [7]) is 88% (active); in assay [5] (setting [8]), 98% (active); in assay [5] (at 50.0 µM) it was 87.5% (active); in assay [6] (setting [7]) it was 93% (active); in assay [6] (setting [8]), 97% (active); in assay [6] (at 50.0 µM), 87.5% (active).

As for `COc1ccc(C(=O)c2cc(Br)ccc2O)cc1`, the growth inhibition is -3% in assay [1] (setting [7]); 4% in assay [1] (setting [8]); 89.3% (active) in assay [1] (at 50.0 µM); -6% in assay [2] (setting [7]); 4% in assay [2] (setting [8]); 71.9% (active) in assay [2] (at 50.0 µM). Besides, the growth inhibition in assay [3] (setting [7]) was -1%; in assay [3] (setting [8]), 18%; in assay [3] (at 50.0 µM), 84% (active); in assay [4] (setting [7]), -20%; in assay [4] (setting [8]), -9%; in assay [4] (at 50.0 µM), 46%. Further, the growth inhibition in assay [5] (setting [7]) was 3%; in assay [5] (setting [8]), 11%; in assay [5] (at 50.0 µM), 94.5% (active); in assay [6] (setting [7]) it was -1%; in assay [6] (setting [8]) it was -2%; in assay [6] (at 50.0 µM), 90.1% (active).

With `C/C=C/c1ccc(OCC(=O)O)c(OC)c1`, the growth inhibition in assay [1] (setting [7]) was -14%; in assay [1] (setting [8]), -10%; in assay [1] (at 50.0 µM) it was 99% (active); in assay [2] (setting [7]), -9%; in assay [2] (setting [8]), -18%; in assay [2] (at 50.0 µM), 98.2% (active). For the same compound, the growth inhibition in assay [3] (setting [7]) is 8%; in assay [3] (setting [8]), 1%; in assay [3] (at 50.0 µM), 98.2% (active); in assay [4] (setting [7]), -3%; in assay [4] (setting [8]), -11%; in assay [4] (at 50.0 µM), 98.2% (active). The growth inhibition was -31% in assay [5] (setting [7]); -4% in assay [5] (setting [8]); 98.8% (active) in assay [5] (at 50.0 µM); -5% in assay [6] (setting [7]); -11% in assay [6] (setting [8]); 98% (active) in assay [6] (at 50.0 µM).

On to `O=C(CC(O)(C(F)(F)F)C(F)(F)Cl)CC(O)(C(F)(F)F)C(F)(F)Cl` (stereo not given), for which the growth inhibition was 94% (active) in assay [1] (setting [7]); 88% (active) in assay [1] (setting [8]); 99.3% (active) in assay [1] (at 50.0 µM); 92% (active) in assay [2] (setting [7]); 99% (active) in assay [2] (setting [8]); 99.4% (active) in assay [2] (at 50.0 µM). The growth inhibition in assay [3] (setting [7]) is 91% (active); in assay [3] (setting [8]), 99% (active); in assay [3] (at 50.0 µM) it was 99.7% (active); in assay [4] (setting [7]), 89% (active); in assay [4] (setting [8]) it was 99% (active); in assay [4] (at 50.0 µM) it was 99% (active). Besides, the growth inhibition in assay [5] (setting [7]) was 86% (active); in assay [5] (setting [8]) it was 99% (active); in assay [5] (at 50.0 µM), 99.5% (active); in assay [6] (setting [7]), 94% (active); in assay [6] (setting [8]) it was 99% (active); in assay [6] (at 50.0 µM), 99.4% (active).

In the case of `S=C(S)NCCN1CCNC1=S`, the growth inhibition in assay [1] (setting [7]) is 10%; in assay [1] (setting [8]) it was 76% (active); in assay [1] (at 50.0 µM) it was 60.4%; in assay [2] (setting [7]) it was 5%; in assay [2] (setting [8]), 50%; in assay [2] (at 50.0 µM), 60.9%. The growth inhibition in assay [3] (setting [7]) is 5%; in assay [3] (setting [8]) it was 64%; in assay [3] (at 50.0 µM), 80% (active); in assay [4] (setting [7]) it was 2%; in assay [4] (setting [8]) it was 18%; in assay [4] (at 50.0 µM), -5.05%. For the same compound, the growth inhibition in assay [5] (setting [7]) was 14%; in assay [5] (setting [8]), 95% (active); in assay [5] (at 50.0 µM), 63.8%; in assay [6] (setting [7]) it was 7%; in assay [6] (setting [8]), 78% (active); in assay [6] (at 50.0 µM), 77.1% (active).

As to `O=C(OCc1ccccc1)N1N=NC2C1C1CC(OCc3ccccc3)(OCc3ccccc3)C2O1` (stereo not given), the growth inhibition in assay [1] (setting [7]) is 18%; in assay [1] (setting [8]), 18%; in assay [1] (at 50.0 µM), 40.1%; in assay [2] (setting [7]), 2%; in assay [2] (setting [8]), 2%; in assay [2] (at 50.0 µM) it was -21.9%. The growth inhibition in assay [3] (setting [7]) was 18%; in assay [3] (setting [8]) it was 18%; in assay [3] (at 50.0 µM) it was -10.7%; in assay [4] (setting [7]) it was 4%; in assay [4] (setting [8]), 4%; in assay [4] (at 50.0 µM) it was 13.2%. In addition, the growth inhibition in assay [5] (setting [7]) was 6%; in assay [5] (setting [8]), 6%; in assay [5] (at 50.0 µM), 18%; in assay [6] (setting [7]), 18%; in assay [6] (setting [8]) it was 18%; in assay [6] (at 50.0 µM), -22.2%.
